In the supplement of paper PMC9262897, “Low-cost anti-mycobacterial drug discovery using engineered E. coli” (Nature Communications, 2022):
Structures can show the parent of a compound that is named as a salt. ± gives the standard deviation of the averaged measurements.

Columns and labels:
Experiment in all cases: growth (OD600 after 10 h); higher = more growth (less inhibition)
[1] = system: E. coli TESEC Alr+ wild-type control; settings: compound 0.1 mM; raw OD600 reference: median of DMSO wells 0.241, cell-free background 0.041
Procedure: (§1)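 TESEC Mtb Alr E. coli, or the Alr+ wild-type control, in 384-well plates with Prestwick library compounds at 0.1 mM and 1% DMSO, across arabinose induction levels of 1E3 to 1E7 nM. Growth is read as OD600 after 10 h at 37 °C in triplicate biological replicates.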

E. coli TESEC Mtb Alr [2] = settings: compound 0.1 mM
Procedure: as §1

E. coli TESEC Mtb Asd = settings: compound 0.1 mM
Procedure: (§2)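 TESEC E. coli strains in which the native enzyme is deleted and replaced by arabinose-inducible Mtb Asd, DapB, CysH or TrpD, each grown in its selective medium. Strains were screened against the Prestwick library at 0.1 mM and 1% DMSO in 384-well format at low and high arabinose induction. Growth is read as OD600 after 10 h in triplicate.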

E. coli TESEC Mtb DapB = settings: compound 0.1 mM
Procedure: as §2

[3] = system: E. coli TESEC Alr+ wild-type control; settings: compound 0.1 mM; raw OD600 reference: median of DMSO wells 0.49, cell-free background 0.052
Procedure: (§3)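 TESEC Mtb Alr E. coli (ΔaraC ΔtolC ΔentC Δalr ΔdadX, arabinose-inducible Mtb Alr) or the Alr+ wild-type control strain, grown in defined M9-fructose medium without D-alanine in 96-well plates with Prestwick library compounds at 0.1 mM and 1% DMSO. Low Alr induction is 0.1 µM arabinose and high induction is 10 mM arabinose.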

E. coli TESEC Mtb Alr [4] = settings: compound 0.1 mM; remark: listed apart in the source
Procedure: as §3

[5] = arabinose 1000 nM, raw OD600 reference: median of DMSO wells 0.294, cell-free background 0.041
[6] = arabinose 10000 nM, raw OD600 reference: median of DMSO wells 0.264, cell-free background 0.041
[7] = arabinose 100000 nM, raw OD600 reference: median of DMSO wells 0.201, cell-free background 0.041
[8] = arabinose 1000000 nM, raw OD600 reference: median of DMSO wells 0.193, cell-free background 0.041
[9] = arabinose 10000000 nM, raw OD600 reference: median of DMSO wells 0.146, cell-free background 0.041
[10] = arabinose induction (level): High, raw OD600 reference: median of DMSO wells 0.331, cell-free background 0.041
[11] = arabinose induction (level): Low, raw OD600 reference: median of DMSO wells 0.417, cell-free background 0.041
[12] = arabinose induction (level): High, raw OD600 reference: median of DMSO wells […], cell-free background 0.041
[13] = arabinose induction (level): Low, raw OD600 reference: median of DMSO wells 0.227, cell-free background 0.041
[14] = arabinose 100 nM, raw OD600 reference: median of DMSO wells 0.413, cell-free background 0.052
[15] = arabinose 10000000 nM, raw OD600 reference: median of DMSO wells […], cell-free background 0.052

Row | SMILES | growth [1] | growth (E. coli TESEC Mtb Alr [2]; [5]) | growth (E. coli TESEC Mtb Alr [2]; [6]) | growth (E. coli TESEC Mtb Alr [2]; [7]) | growth (E. coli TESEC Mtb Alr [2]; [8]) | growth (E. coli TESEC Mtb Alr [2]; [9]) | growth (E. coli TESEC Mtb Asd; [10]) | growth (E. coli TESEC Mtb Asd; [11]) | growth (E. coli TESEC Mtb DapB; [12]) | growth (E. coli TESEC Mtb DapB; [13]) | growth [3] | growth (E. coli TESEC Mtb Alr [4]; [14]) | growth (E. coli TESEC Mtb Alr [4]; [15])
1 | Clc1ccc(C(Cn2ccnc2)OCc2csc3c(Cl)cccc23)c(Cl)c1 (stereo unspecified) [Sertaconazole nitrate] | 0.0563 ± 0.0014 | 0.0558 ± 0.0094 | 0.07 ± 0.0042 | 0.057 ± 0.0028 | 0.06457 ± 0.00042 | 0.0588 ± 0.0084 | 0.0594 ± 0.0039 | 0.0635 ± 0.0047 | 0.0687 ± 0.0033 | 0.0671 ± 0.0089 | 0.129 ± 0.036 | 0.12 ± 0.024 | 0.123 ± 0.0052
2 | OC(CCN1CCCCC1)(c1ccccc1)C1CC2C=CC1C2 (stereo unspecified) [Biperiden hydrochloride] | 0.23 ± 0.031 | 0.284 ± 0.0095 | 0.275 ± 0.0046 | 0.226 ± 0.03 | 0.155 ± 0.0033 | 0.154 ± 0.0039 | 0.194 ± 0.045 | 0.38 ± 0.094 | 0.159 ± 0.012 | 0.174 ± 0.016 | 0.509 ± 0.062 | 0.415 ± 0.011 | 0.359 ± 0.035
3 | CN(C)CCOC(C)(c1ccccc1)c1ccccn1 (stereo unspecified) [Doxylamine succinate] | 0.236 ± 0.0058 | 0.288 ± 0.016 | 0.249 ± 0.0028 | 0.19 ± 0.025 | 0.164 ± 0.0088 | 0.141 ± 0.0072 | 0.301 ± 0.028 | 0.374 ± 0.071 | 0.179 ± 0.019 | 0.206 ± 0.011 | 0.51 ± 0.06 | 0.41 ± 0.0066 | 0.353 ± 0.0099
4 | Cc1cc2c(s1)Nc1ccccc1N=C2N1CCN(C)CC1 [Olanzapine] | 0.207 ± 0.0059 | 0.286 ± 0.014 | 0.267 ± 0.0071 | 0.183 ± 0.015 | 0.158 ± 0.006 | 0.136 ± 0.0056 | 0.305 ± 0.043 | 0.457 ± 0.018 | 0.213 ± 0.029 | 0.249 ± 0.026 | 0.502 ± 0.029 | 0.403 ± 0.014 | 0.319 ± 0.01
5 | Nc1ncn(C2OC(CO)C(O)C2O)c(=O)n1 (stereo unspecified) [Azacytidine-5] | 0.093 ± 0.0029 | 0.106 ± 0.0065 | 0.0449 ± 0.0005 | 0.113 ± 0.0011 | 0.0465 ± 0.00069 | 0.0822 ± 0.0002 | 0.125 ± 0.0088 | 0.192 ± 0.065 | 0.199 ± 0.03 | 0.193 ± 0.027 | 0.4795 ± 0.0037 | 0.385 ± 0.022 | 0.066 ± 0.0049
6 | COc1ccc(/C=C/C(=O)Nc2ccccc2C(=O)O)cc1OC [Tranilast] | 0.171 ± 0.0022 | 0.245 ± 0.0071 | 0.27 ± 0.0085 | 0.134 ± 0.011 | 0.104 ± 0.002 | 0.126 ± 0.0016 | 0.218 ± 0.032 | 0.279 ± 0.082 | 0.204 ± 0.035 | 0.178 ± 0.011 | 0.452 ± 0.0089 | 0.308 ± 0.12 | 0.15 ± 0.012
7 | COC1=CC(=O)C[C@@H](C)[C@]12Oc1c(Cl)c(OC)cc(OC)c1C2=O [Griseofulvin] | 0.223 ± 0.0068 | 0.2842 ± 0.002 | 0.2487 ± 0.002 | 0.208 ± 0.021 | 0.0853 ± 0.0022 | 0.135 ± 0.006 | 0.241 ± 0.051 | 0.385 ± 0.11 | 0.174 ± 0.0029 | 0.233 ± 0.022 | 0.514 ± 0.041 | 0.416 ± 0.013 | 0.21 ± 0.032
